Experimental data from PubChem BioAssay AID651551 (Sanford-Burnham Center for Chemical Genomics, 2012).

molecular target: PEG-3 (UniProt Q6IN02); test: GAPDH versus PEG-3 reporter suppression – cell-based, luminescence, counter-screen for PEG-3 promoter inhibitor project, SAR follow-up (AID 651551); conditions: HeLa PEG-Prom / GAPDH luciferase reporter, 6 or 24 h, run 1, 24 h; at 99 µM (top of the series)

| Structure (SMILES) | inhibition % (higher = more inhibition) [%] |
| --- | --- |
| Cc1cc(NC(=O)c2ccccc2)n(-c2nc3ccccc3n2C)n1 | 10.1 |
| Cc1nc(NC(=O)c2ccccc2)sc1-c1csc(Nc2ccccc2)n1 | 73.4 |
| COc1ccc(-n2nc(C(=O)NCC(=O)Nc3cc(OC)c(OC)c(OC)c3)c3ccccc3c2=O)cc1OC | 47.5 |
| COc1ccc(Cl)cc1Nc1nc(-c2sc(NC(=O)c3ccccc3)nc2C)cs1 | 44.2 |
| Cc1cc(NC(=O)c2ccccc2C(F)(F)F)n(-c2nc3ccccc3[nH]2)n1 | 93.5 |
| Cc1cc(NC(=O)c2ccccc2C)n(-c2nc3ccccc3[nH]2)n1 | 47.5 |
| COc1ccc(-n2nc(C(=O)NCC(=O)Nc3ccc(OC)c(OC)c3)c3ccccc3c2=O)cc1 | 53.3 |
| Cc1nc(NC(=O)c2ccccc2)sc1-c1csc(Nc2cccc(Cl)c2C)n1 | -27.2 |
| CCn1nc(C(=O)Nc2nc(-c3ccccn3)cs2)c2ccccc2c1=O | 49.2 |
| Cc1nc(NC(=O)c2ccccc2)sc1-c1csc(Nc2ccccc2Cl)n1 | -64.6 |
| CCCn1nc(C(=O)Nc2nc3ccccc3s2)c2ccccc2c1=O | 33.1 |
| Cc1ccc(Cl)cc1Nc1nc(-c2sc(NC(=O)c3ccco3)nc2C)cs1 | 24.5 |
| COc1ccccc1Nc1nc(-c2sc(NC(=O)c3ccco3)nc2C)cs1 | 18.8 |
| Cc1cc(NC(=O)c2ccccc2)n(-c2nc3ccccc3[nH]2)n1 | -6.81 |
| CCn1cc(C(=O)NCc2ccco2)c(=O)c2cc(S(=O)(=O)N3CCCC3)ccc21 | 47.5 |
| O=C(Nc1nc2ccccc2s1)c1nn(-c2ccccc2)c(=O)c2ccccc12 | -7.12 |
| Cc1cc(NC(=O)c2cccc(C)c2C)n(-c2nc3ccccc3[nH]2)n1 | 79.1 |
| O=C(Nc1nc(-c2ccccc2)cs1)c1nn(-c2ccccc2)c(=O)c2ccccc12 | 13 |
| COCCCNC(=O)c1ccc(Cn2c(=O)c3ccccc3n(Cc3ccccc3C#N)c2=O)cc1 | 54.2 |
| COc1ccc(-n2nc(C(=O)NCC(=O)Nc3cccc(OC)c3)c3ccccc3c2=O)cc1 | 24.5 |
| CCCn1nc(C(=O)Nc2nc(-c3ccccn3)cs2)c2ccccc2c1=O | 39.1 |
| CCCn1nc(C(=O)Nc2nc(-c3ccncc3)cs2)c2ccccc2c1=O | 31.6 |
| O=C(Nc1nccs1)c1nn(-c2ccccc2)c(=O)c2ccccc12 | 41.8 |
